Measurements published in the supplement of paper PMC10849652.
Targets with a hit are over-represented here; the source holds about 7,900 in all. About 0.6% of all pairs of compound and target were hits. Unmarked numbers belong to inactive results.

Legend:
Experiment in all cases: log2 fold change, soluble protein after heating vs DMSO (PISA); higher = thermal stabilisation; K562 cells, 10 uM, 30 min; active = over 0.2 and 3.5 SD of the protein, either way, in both replicates (recomputed)
[1] = compound: C/C(=N\NC(=O)C1=CC(=CC=C1)S(=O)(=O)N2CCOCC2)/C3=C(C=CC(=C3)Cl)O
How it was run: (§1)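 Aliquots of K562 cells (2×10^6 cells/mL) treated with 10 μM compound for 30 min were heated for 3 min over 48°C-58°C. After pooling and extraction in PBS with 0.5% NP-40 at 4°C, soluble protein from a 21,000xg, 90 min spin was quantified by TMTpro 16plex LC-MS/MS with channel sums equalised. Thermal stability is expressed against control samples, from duplicates, as a log2 fold change.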

[2] = compound: C1=CC(=C(C=C1Cl)C2=NC3=NC=CN=C3C(=N2)NC4=CC=NC=C4)F
How it was run: as §1

[3] = compound: C1=CC2=C(C=CC(=C2)/C=C\3/C(=O)NC(=NCC4=CC=CS4)S3)N=C1
How it was run: as §1

[4] = compound: C1=CC2=NC=CN=C2C=C1/C=C/3\C(=O)NC(=O)S3
How it was run: as §1

[5] = compound: C1=CC=C2C(=C1)C3=NNC4=CC=CC(=C43)C2=O
How it was run: as §1

[6] = compound: C1CCN(C1)C(=O)NC2=CC=CC(=C2)NC3=NC=C(C(=N3)NCCC4=CN=CN4)Br
How it was run: as §1

[7] = compound: C1CN(CCC1(CC2=CC=C(C=C2)Cl)N)C3=NC=NC4=C3C=CN4
How it was run: as §1

ibrutinib = compound: C=CC(=O)N1CCC[C@@H](n2nc(-c3ccc(Oc4ccccc4)cc3)c3c(N)ncnc32)C1 [ibrutinib]
How it was run: as §1

[8] = compound: CC(=O)c1cnc2ccc(-c3cc(Cl)c(O)c(Cl)c3)nc2c1N[C@H]1CC[C@H](CN(C)C)CC1
How it was run: as §1

[9] = compound: CC(C)(O)CC(=O)NCCn1ccc2ncnc(Nc3ccc(Oc4cccc(C(F)(F)F)c4)c(Cl)c3)c21
How it was run: as §1

[10] = compound: CC1=C(C(CC(=O)N1)C2=CC=C(C=C2)C(F)(F)F)C(=O)NC3=C(C=C4C(=C3)C=NN4)F
How it was run: as §1

[11] = compound: CC1=C(C2=C(C=C1)C(=O)C3=CC=CC=C3N2CCCN)C
How it was run: as §1

erlotinib = compound: C#Cc1cccc(Nc2ncnc3cc(OCCOC)c(OCCOC)cc23)c1 [erlotinib]
How it was run: as §1

[12] = compound: C1=CC(=CC=C1C2=NC3=C(N2)C=C(C=C3)C(=O)N)OC4=CC=C(C=C4)Cl
How it was run: as §1

[13] = compound: C1=CC=C(C=C1)C2=NC(=C(N2)C3=CC=NC=C3)C4=CC(=C(C=C4)Cl)O
How it was run: as §1

IRAK-1-4 Inhibitor I = compound: C1COCCN1CCN2C3=CC=CC=C3N=C2NC(=O)C4=CC(=CC=C4)[N+](=O)[O-] [IRAK-1-4 Inhibitor I]
How it was run: as §1

ralimetinib = compound: CC(C)(C)Cn1c(N)nc2ccc(-c3[nH]c(C(C)(C)C)nc3-c3ccc(F)cc3)nc21 [ralimetinib]
How it was run: as §1

[14] = compound: CC(C)C1=C2N=C(C=C(N2N=C1)NCC3=CC=CC=C3)NCCCCCCN
How it was run: as §1

[15] = compound: CC(C)C[C@@H](C=O)NC(=O)[C@H](CC(C)C)NC(=O)[C@H](CC(C)C)NC(=O)OCc1ccccc1
How it was run: as §1

pinometostat = compound: CC(C)N(C[C@H]1O[C@@H](n2cnc3c(N)ncnc32)[C@H](O)[C@@H]1O)[C@H]1C[C@@H](CCc2nc3cc(C(C)(C)C)ccc3[nH]2)C1 [pinometostat]
How it was run: as §1

UniProt Q9Y248, sequence (Q9Y248 whole entry, looked up): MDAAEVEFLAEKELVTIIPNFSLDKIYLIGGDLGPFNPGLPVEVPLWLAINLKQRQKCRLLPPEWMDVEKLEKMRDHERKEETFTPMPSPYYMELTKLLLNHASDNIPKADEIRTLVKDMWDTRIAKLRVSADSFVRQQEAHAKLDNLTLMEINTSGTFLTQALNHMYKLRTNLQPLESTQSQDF
UniProt Q9Y613, sequence (Q9Y613 whole entry, looked up): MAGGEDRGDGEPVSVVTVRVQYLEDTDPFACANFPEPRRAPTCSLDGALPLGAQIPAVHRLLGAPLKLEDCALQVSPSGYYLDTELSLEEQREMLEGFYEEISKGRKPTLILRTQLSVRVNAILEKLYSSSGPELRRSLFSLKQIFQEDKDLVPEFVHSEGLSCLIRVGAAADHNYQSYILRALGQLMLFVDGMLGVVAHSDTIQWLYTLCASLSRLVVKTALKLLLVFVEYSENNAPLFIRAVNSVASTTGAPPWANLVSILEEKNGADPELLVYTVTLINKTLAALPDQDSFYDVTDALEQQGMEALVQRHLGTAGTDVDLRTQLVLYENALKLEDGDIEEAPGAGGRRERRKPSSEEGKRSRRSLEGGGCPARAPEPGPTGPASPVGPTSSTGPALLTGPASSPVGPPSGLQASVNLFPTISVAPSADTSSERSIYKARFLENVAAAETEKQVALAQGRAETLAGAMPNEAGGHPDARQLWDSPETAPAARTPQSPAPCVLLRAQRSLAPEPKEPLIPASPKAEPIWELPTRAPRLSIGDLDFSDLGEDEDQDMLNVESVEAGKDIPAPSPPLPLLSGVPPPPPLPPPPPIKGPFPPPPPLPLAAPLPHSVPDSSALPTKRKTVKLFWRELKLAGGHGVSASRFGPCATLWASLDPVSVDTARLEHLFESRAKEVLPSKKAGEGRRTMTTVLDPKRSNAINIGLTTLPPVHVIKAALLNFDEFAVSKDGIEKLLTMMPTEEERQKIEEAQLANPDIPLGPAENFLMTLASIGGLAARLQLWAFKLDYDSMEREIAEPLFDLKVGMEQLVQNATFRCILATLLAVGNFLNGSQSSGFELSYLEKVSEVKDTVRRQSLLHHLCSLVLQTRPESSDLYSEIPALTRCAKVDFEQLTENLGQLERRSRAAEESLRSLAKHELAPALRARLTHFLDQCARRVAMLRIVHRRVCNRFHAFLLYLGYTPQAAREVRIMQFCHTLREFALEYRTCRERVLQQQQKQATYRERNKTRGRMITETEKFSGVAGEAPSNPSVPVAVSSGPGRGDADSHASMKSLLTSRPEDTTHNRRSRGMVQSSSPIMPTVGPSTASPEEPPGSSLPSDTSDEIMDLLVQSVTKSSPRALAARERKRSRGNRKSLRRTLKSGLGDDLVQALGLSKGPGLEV
UniProt Q969S8, sequence (Q969S8 whole entry, looked up): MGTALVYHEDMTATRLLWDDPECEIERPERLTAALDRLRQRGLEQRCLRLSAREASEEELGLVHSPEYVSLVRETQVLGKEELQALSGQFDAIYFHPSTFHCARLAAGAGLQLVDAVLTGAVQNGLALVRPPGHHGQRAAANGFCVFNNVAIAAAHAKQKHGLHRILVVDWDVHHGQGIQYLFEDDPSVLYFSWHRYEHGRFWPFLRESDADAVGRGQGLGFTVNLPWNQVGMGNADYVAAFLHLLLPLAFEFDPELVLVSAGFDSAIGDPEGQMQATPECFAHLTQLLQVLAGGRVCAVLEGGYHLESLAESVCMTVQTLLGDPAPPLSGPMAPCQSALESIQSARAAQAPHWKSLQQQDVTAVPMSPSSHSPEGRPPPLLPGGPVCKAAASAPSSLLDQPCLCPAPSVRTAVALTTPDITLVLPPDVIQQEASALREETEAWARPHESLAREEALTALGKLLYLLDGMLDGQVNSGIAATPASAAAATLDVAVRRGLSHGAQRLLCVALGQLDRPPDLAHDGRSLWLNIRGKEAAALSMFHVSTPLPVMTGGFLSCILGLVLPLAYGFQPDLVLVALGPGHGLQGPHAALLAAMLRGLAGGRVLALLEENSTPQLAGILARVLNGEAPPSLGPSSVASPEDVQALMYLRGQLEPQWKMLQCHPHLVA
UniProt Q14956, sequence (Q14956 whole entry, looked up): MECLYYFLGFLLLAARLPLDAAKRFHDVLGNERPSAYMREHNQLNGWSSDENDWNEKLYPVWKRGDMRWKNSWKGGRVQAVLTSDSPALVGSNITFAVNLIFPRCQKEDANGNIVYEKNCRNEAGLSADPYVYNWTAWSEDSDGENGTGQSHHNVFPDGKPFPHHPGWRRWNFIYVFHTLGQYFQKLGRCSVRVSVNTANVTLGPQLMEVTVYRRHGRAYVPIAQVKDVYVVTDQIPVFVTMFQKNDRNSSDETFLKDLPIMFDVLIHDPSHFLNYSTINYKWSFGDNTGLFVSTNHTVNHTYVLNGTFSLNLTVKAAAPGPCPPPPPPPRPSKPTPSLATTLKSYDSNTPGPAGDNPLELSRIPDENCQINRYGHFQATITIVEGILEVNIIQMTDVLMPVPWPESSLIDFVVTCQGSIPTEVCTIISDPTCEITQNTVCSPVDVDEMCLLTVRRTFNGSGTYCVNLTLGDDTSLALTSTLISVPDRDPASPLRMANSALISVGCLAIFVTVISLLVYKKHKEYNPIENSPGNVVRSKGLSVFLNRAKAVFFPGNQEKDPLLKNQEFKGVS
UniProt Q9BVP2, sequence (Q9BVP2 whole entry, looked up): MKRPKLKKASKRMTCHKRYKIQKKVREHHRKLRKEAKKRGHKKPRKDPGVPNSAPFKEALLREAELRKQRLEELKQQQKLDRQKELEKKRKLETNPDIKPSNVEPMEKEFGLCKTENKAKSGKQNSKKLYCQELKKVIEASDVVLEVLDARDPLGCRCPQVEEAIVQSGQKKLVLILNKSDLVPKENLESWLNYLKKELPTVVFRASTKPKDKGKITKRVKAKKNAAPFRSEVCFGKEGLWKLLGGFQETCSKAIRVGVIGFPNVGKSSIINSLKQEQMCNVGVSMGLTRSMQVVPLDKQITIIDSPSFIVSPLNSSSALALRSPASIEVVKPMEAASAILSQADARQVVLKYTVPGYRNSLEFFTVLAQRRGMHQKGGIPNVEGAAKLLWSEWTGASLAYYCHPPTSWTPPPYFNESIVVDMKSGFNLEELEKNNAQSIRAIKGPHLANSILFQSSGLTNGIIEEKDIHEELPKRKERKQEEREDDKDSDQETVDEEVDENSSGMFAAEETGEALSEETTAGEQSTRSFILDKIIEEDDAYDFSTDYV
UniProt Q92664, sequence (Q92664 whole entry, looked up): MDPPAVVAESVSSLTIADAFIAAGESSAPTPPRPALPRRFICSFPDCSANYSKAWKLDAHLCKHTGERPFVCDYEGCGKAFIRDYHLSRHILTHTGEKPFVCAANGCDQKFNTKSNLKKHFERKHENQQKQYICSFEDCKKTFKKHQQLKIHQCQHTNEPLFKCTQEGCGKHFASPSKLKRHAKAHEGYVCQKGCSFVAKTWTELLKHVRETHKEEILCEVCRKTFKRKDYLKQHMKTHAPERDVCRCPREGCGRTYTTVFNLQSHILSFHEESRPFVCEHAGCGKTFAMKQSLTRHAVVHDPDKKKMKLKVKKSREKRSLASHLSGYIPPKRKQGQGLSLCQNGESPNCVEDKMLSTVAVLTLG
UniProt O43524, sequence (O43524 whole entry, looked up): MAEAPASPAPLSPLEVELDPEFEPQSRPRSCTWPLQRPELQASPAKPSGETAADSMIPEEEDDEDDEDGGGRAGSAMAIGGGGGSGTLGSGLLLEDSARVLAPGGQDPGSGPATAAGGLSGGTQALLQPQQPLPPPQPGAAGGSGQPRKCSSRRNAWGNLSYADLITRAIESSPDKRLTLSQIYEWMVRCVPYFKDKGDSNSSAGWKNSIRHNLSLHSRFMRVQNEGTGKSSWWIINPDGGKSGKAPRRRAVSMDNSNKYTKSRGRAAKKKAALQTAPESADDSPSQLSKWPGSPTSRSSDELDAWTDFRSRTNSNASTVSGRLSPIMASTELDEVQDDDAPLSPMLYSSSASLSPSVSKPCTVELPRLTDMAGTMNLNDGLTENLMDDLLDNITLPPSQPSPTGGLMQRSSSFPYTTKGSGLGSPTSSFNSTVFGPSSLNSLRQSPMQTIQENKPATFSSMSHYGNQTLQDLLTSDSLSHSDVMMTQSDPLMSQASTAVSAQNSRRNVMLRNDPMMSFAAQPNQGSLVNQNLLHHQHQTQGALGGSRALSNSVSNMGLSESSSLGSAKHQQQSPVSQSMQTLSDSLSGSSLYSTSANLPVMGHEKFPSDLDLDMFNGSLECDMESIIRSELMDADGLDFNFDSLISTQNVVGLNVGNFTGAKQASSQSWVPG
UniProt Q9UK97, sequence (Q9UK97 whole entry, looked up): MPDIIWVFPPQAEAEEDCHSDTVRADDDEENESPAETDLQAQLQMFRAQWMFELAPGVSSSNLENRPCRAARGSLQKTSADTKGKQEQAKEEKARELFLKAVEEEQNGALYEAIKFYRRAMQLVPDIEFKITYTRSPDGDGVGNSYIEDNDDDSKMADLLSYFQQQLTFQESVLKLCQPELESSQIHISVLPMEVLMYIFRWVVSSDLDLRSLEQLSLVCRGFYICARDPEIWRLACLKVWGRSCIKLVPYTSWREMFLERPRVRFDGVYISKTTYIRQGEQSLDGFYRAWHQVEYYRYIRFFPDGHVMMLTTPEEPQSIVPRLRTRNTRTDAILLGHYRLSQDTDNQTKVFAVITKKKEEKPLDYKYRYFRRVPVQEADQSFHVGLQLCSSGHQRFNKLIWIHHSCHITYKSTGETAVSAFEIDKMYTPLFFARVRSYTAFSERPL
UniProt Q8IVP5, sequence (Q8IVP5 whole entry, looked up): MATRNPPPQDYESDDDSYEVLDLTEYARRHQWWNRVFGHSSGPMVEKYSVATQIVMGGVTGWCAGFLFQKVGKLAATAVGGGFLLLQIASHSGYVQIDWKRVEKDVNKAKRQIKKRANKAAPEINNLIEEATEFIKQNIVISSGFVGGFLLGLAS

Target	log2 fold change [1]	log2 fold change [2]	log2 fold change [3]	log2 fold change [4]	log2 fold change [5]	log2 fold change [6]	log2 fold change [7]	log2 fold change (ibrutinib)	log2 fold change [8]	log2 fold change [9]	log2 fold change [10]	log2 fold change [11]	log2 fold change (erlotinib)	log2 fold change [12]	log2 fold change [13]	log2 fold change (IRAK-1-4 Inhibitor I)	log2 fold change (ralimetinib)	log2 fold change [14]	log2 fold change [15]	log2 fold change (pinometostat)
GNL3 (UniProt Q9BVP2)	-0.562 (active)	0.165	0.149	-0.054	0.053	-0.048	0.142	0.047	0.012	-0.007	0.029	0.066								
GINS2 (UniProt Q9Y248)		0.083		-0.008		-0.089	-0.034	-0.033		-0.02	-0.057	0.113	0.076	-0.045	0.203	0	0.024	-0.081	-0.042	-0.067
FOXO3 (UniProt O43524)	-0.007	-0.025	0.027		0.038	-0.224	-0.283		-0.427	0.086		0.081	0.026	-0.079	-0.035	-0.046	-0.083	-0.091	0.234	0
HSPA8 (UniProt E9PN89)	-0.193	-0.191	0.358	0.06	-0.133	0.267	-0.027	-0.069	-0.145	0.127	0.07	0.043	0.051	-0.061		-0.032		0.085		-0.004
H3-3A (UniProt P84243)				-0.1		0.049	-0.218	-0.016			-0.004	0.656 (active)	0.085	-0.035				-0.07		
HDAC10 (UniProt Q969S8)	-0.067		-0.277	0.066	-0.072	-0.729 (active)	0.333	-0.01	0.137		0.037	-0.287	0.065	0.038	0.045		0.006	-0.124	-0.026	
FHOD1 (UniProt Q9Y613)	-0.259	-0.337	0.059	0.146	-0.007			0.011	0.042	0.035	0.07		-0.002	-0.059	-0.034	-0.053	0.193	-0.197	0.148	0.458
FBXO9 (UniProt Q9UK97)				-0.022		-0.098	-0.037	-0.119			-0.062	0.137	-0.017	0.137	0.03	-0.034	0.137	-0.101	0.088	0.038
HNRNPK isoform 3 (UniProt P61978)		-0.102		0.06		-0.027	-0.052	-0.001		0.087	-0.039	0.21	0.101	-0.032	-0.024	-0.011	0.03	0.075	0.041	-0.021
FUNDC1 (UniProt Q8IVP5)				0.597 (active)				-0.023												
HNRNPUL1 (UniProt M0R247)	-0.317		0.545		-0.419	0.471	0.051		-0.259		0.031	0.008	-0.032	-0.513		0.041		0.121		-0.025
GREB1 (UniProt Q4ZG55)	-0.751 (active)	0	0.092		-0.044	-0.06	0.291		0.037	-0.032		0.066	0.218	-0.132		0.04		0.26		-0.095
GPNMB (UniProt Q14956)		-0.281								0			0.286	-0.046				0.108		
GTF3A (UniProt Q92664)	-0.117	0.095	0.157	0.004	-0.115	-0.019	0.174	-0.013	0.065	-0.084	0.249	0.107	-0.048	0.116		0.034		-0.036		0.004
